Inconclusive results are not listed. Entries that show only a call come without a potency. Calls of active or inactive are those of the source. Unless noted, calls follow the shape of the dose curve; as a rule, active = well fitted curve in the direction sought with a large enough effect; inconclusive = small, poorly fitted or top-dose-only effect, or another doubt; inactive = no such curve, though single readings can be large; an effect the other way counts as inactive or inconclusive.
Experiments:
[1] = molecular target: Glutathione peroxidase 1 (Homo sapiens) (UniProt P07203); experiment: Primary qHTS Assay for Inhibitors of Recombinant Selenoprotein Glutathione Peroxidase 1 (GPX1) (AID 1845191); settings: recombinant GPX1, GR-coupled NADPH fluorescence, 15 min; series mostly up to 48.8 µM; also: nearly all actives have a fitted effect of over 65% in size; also: potency is read from the fitted curve at half-maximal effect
Outline: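 NADPH consumption tracked by fluorescence at 340/450 nm between t=0 and t=15 min, room temperature. Final mix: 10 nM GPX1, 100 nM glutathione reductase, 1 mM GSH, 0.5 mM NADPH, 0.5 mM cumene hydroperoxide, 0.01% BSA; 30 min compound–enzyme preincubation.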

[2] = molecular target: Peroxisome proliferator-activated receptor gamma (Homo sapiens) (UniProt P37231); experiment: qHTS assay for small molecule antagonists of peroxisome proliferator-activated receptor gamma signaling (AID 588537; active = well fitted inhibition curve with a large enough effect in the signal ratio, with a control signal flat, not every such curve was filed as active; the % refers to the signal ratio;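 also: reporter cells co-stimulated with 50 nM rosiglitazone agonist during compound treatment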); settings: HEK293 PPARg-UAS-bla, beta-lactamase ratio, antagonist mode; series mostly up to 76.8 µM
Outline: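 Cell-based beta-lactamase assay; GW9662 served as the antagonist control. Stimulation used rosiglitazone, final 50 nM, 16 h, 37 C.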

[3] = molecular target: Cytochrome P450 3A4 (Homo sapiens) (UniProt P08684); experiment: qHTS Assay for Inhibitors and Substrates of Cytochrome P450 3A4 (AID 884); settings: recombinant CYP3A4, Luciferin-PPXE luminescence; series mostly up to 57.1 µM; also: nearly all actives have a fitted effect of over 50% in size
Outline: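 Luminescent readout of luciferin produced by CYP3A4 (20 nM) dealkylation of Luciferin-PPXE, 25 uM (its KM). NADPH-driven reaction ran 60 min at RT after 10 min compound preincubation; data scaled to 57 uM ketoconazole as 100% inhibition.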

[4] = Cell Viability - LYMP2-020 (AID 986); settings: series mostly up to 92.2 µM;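 also: cells exposed to compound for 24 h at 37 °C; nearly all actives have a fitted effect of over 55% in size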
Outline: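 qHTS, 2500 cells/well; 5 hr then 24 hr compound exposure, 37 C; CellTiter-Glo luminescence after 30 min RT; ATP decrease taken as cytotoxicity; AC50 via Hill equation; tetraoctylammonium bromide positive control.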

[5] = molecular target: Peroxisome proliferator-activated receptor gamma (Homo sapiens) (UniProt P37231); experiment: qHTS assay for small molecule agonists of peroxisome proliferator-activated receptor gamma signaling (AID 588536; active = well fitted curve in the direction sought with a large enough effect in the signal ratio, with a control signal flat, not every such curve was filed as active; the % refers to the signal ratio); settings: HEK293 PPARg-UAS-bla, beta-lactamase ratio, 16 h, percent of rosiglitazone response, DMSO as zero; series mostly up to 76.7 µM
Outline: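 Cells were plated and held 6–6.5 h at 37 C, then compounds were added as a titration series. After a further 16 h, CCF4 dye was loaded for 2 h at room temperature and emission at 460/530 nm recorded.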

[6] = Cell Viability - N2a (AID 540); settings: N2a mouse neuroblastoma cell viability; activity change, negative = cytotoxicity: at 92.2 µM (top of the series);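 also: cells exposed to compound for 40 h at 37 °C; nearly all actives have a fitted effect of over 45% in size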
Outline: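 N2a mouse neuroblastoma, 1500 cells/well, 5 hr settle; compound 40 hr, 37 °C; CellTiter-Glo 20 min RT; luminescence; Hill-fit AC50.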

[7] = Cell Viability - NIH 3T3 (AID 541); settings: NIH 3T3 cell viability, qHTS; activity change, negative = cytotoxicity: at 92.2 µM (top of the series);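 also: cells exposed to compound for 40 hours; nearly all actives have a fitted effect of over 25% in size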
Outline: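 qHTS format; 40 hr compound exposure, 37 °C; CellTiter-Glo luminescence (cellular ATP) read-out after 20 min at RT. Decrease in ATP = cytotoxicity; AC50 from standard Hill fit.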

[8] = Confirmation and Secondary Assay for Modulators of Hemoglobin Beta Chain Splicing at IVS2 654 locus (AID 910); settings: HeLa EGFP-654 splicing reporter, GFP fluorescence, 48 h; series mostly up to 46.1 µM;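 also: HeLa cells stably carrying EGFP split by mutant beta-globin IVS2-654 intron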;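 also: potency is read from the fitted curve at half-maximal effect; potency of activators that raise GFP signal by restoring correct splicing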
Outline: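 Readout: per-well total peak green fluorescence (488 nm ex, 500–520 nm em) from objects 5–250 µm, reflecting correct splicing of an EGFP-654 reporter. Compounds were applied for 2 days at 37 °C to overnight-plated HeLa EGFP-654 cells; controls were DMSO and 500 nM IVS2-654 PNA.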

[9] = Confirmation and Secondary Assay for Modulators of Hemoglobin Beta Chain Splicing at IVS2 705 locus (AID 930); settings: HeLa EGFP-705 splicing reporter, GFP fluorescence, 48 h; series mostly up to 46.1 µM;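 also: GFP fluorescence per well restored by corrected splicing of the IVS2-705 intron in EGFP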; also: potency is read from the fitted curve at half-maximal effect;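 as to activation: HeLa cells stably expressing the EGFP-705 splicing reporter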
Outline: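 HeLa cells stably carrying EGFP interrupted by mutant beta-globin intron 2 (IVS2-705) treated 2 days at 37C with compound; 500 nM antisense PNA as control. Correct splicing read as total peak GFP intensity per well by laser-scanning cytometry.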

[10] = qHTS profiling of the MIPE4 collection as inhibitors of Plasmodium falciparum (3D7) proliferation (AID 743344; call rule not given here); settings: P. falciparum 3D7 in erythrocytes, SYBR Green DNA fluorescence, 72 h; at 28.5 µM (top of the series)
Outline: (§1)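 Parasite DNA was quantified by SYBR Green I fluorescence (ex 485, em 535 nm) after overnight lysis in saponin/Triton buffer at room temperature. Cultures at 0.3% parasitemia and 2.5% hematocrit were first exposed to compound for 72 h at 37 C; signals were normalised to artemisinin (0.29 uM) and vehicle wells.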

[11] = qHTS profiling of the MIPE4 collection as inhibitors of Plasmodium falciparum (DD2) proliferation (AID 743345; call rule not given here); settings: P. falciparum Dd2 in erythrocytes, SYBR Green DNA, 72 h; at 28.5 µM (top of the series)
Outline: as §1

[12] = qHTS profiling of the MIPE4 collection as inhibitors of Plasmodium falciparum (DD2) proliferation (Rep 2) (AID 743346; call rule not given here); settings: P. falciparum Dd2 in erythrocytes, SYBR Green DNA, 72 h; at 28.5 µM (top of the series)
Outline: as §1

[13] = qHTS profiling of the MIPE4 collection as inhibitors of Plasmodium falciparum (HB3) proliferation (AID 743347; call rule not given here); settings: P. falciparum HB3 in erythrocytes, SYBR Green DNA, 72 h; at 28.5 µM (top of the series)
Outline: as §1

[14] = molecular target: Cytochrome P450 1A2 (Homo sapiens) (UniProt P05177); experiment: p450-cyp1a2 (AID 410; calls by dose curve; also: potency is read from the fitted curve at half-maximal effect); settings: recombinant CYP1A2, luciferin-ME demethylation, luminescence; series mostly up to 57 µM
Outline: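 20nM CYP1A2, 100uM Luciferin-ME (=Km), 100mM KPO4; cpd 10 min RT; +NADPH regen, 60 min RT; stop/detect 20 min; luminescence. Normalized to furafylline 57 uM = full inhibition.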

[15] = molecular target: Glucocorticoid receptor (Homo sapiens) (UniProt P04150); experiment: GR-GFP Redistribution (AID 450;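 active = compounds whose dose series gives a full or clear partial fitted curve of increased nuclear translocation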; also: potency is read from the fitted curve at half-maximal effect); settings: U2OS GR-GFP nuclear translocation, laser cytometry, 2 h
[16] = molecular target: Glucocorticoid receptor (Homo sapiens) (UniProt P04150); experiment: GR-EFC Redistribution (AID 451; calls by dose curve; also: potency is read from the fitted curve at half-maximal effect); settings: CHO-K1 GR-EFC translocation, beta-gal luminescence, 2 h
Outline: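 Translocation of GR-ED fusion to nuclear EA restores b-gal, read by luminescence after 1 h room-temperature detection. Engineered CHO-K1 biosensor cells, 1,000/well, exposed 2 h at 37 C to titrations up to 46 uM final.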

[17] = molecular target: 3',5'-cyclic-AMP phosphodiesterase 4B (Homo sapiens) (UniProt Q07343); experiment: qHTS Assay for Inhibitors of PDE-IV (AID 607; active = well fitted activation curve with a large enough effect in the main read-out, with a control signal flat, not every such curve was filed as active); settings: HEK293 ACTOne CNG channel cells, membrane potential fluorescence; series mostly up to 22.9 µM
Outline: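 HEK293 ACTOne cells with CNG channel (1000/well), endogenous PDE4; membrane potential dye, compounds up to 22.9 uM final. Fluorescence Ex 535/Em 590; RO 20-1724 (100 uM final) as reference.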

[18] = molecular target: Lysosomal acid glucosylceramidase (Homo sapiens) (UniProt P04062); experiment: Glucocerebrosidase-p2 (AID 348; in the data active = potency below about 10 µM; also: potency is read from the fitted curve at half-maximal effect); settings: purified GBA, blue fluorogenic substrate, 40 min
Outline: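 Normal human glucocerebrosidase (0.2 nM) with blue fluorogenic substrate (80 uM final) in citrate/phosphate pH 5.9 with 10mM sodium taurocholate, 0.01% tween-20; 40 min RT, NaOH/glycine stop; fluorescence Ex 365/Em 440; AC50 from a titration from 0.6 nM upwards.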

[19] = Stat Signaling Pathway (AID 446; active = well fitted curve in either direction with a large enough effect, not every such curve was filed as active;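 also: ME-180 cervical cancer cells given 40 pM IL-6 alongside compound; SIE-controlled beta-lactamase reporter measured as 460/530 nm FRET emission ratio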); settings: ME-180 (cervical carcinoma) SIE beta-lactamase reporter, IL-6 stimulated, 5 h; series mostly up to 7.69 µM
Outline: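 Normalization used AC90 stimulation (300 pM IL-6) and AC90 inhibition (125 nM pan-JAK inhibitor at 40 pM IL-6). The underlying signal is SIE-driven beta-lactamase in ME-180 cells after 5 h IL-6 exposure with compound.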

[20] = molecular target: Cytochrome P450 2D6 (Homo sapiens) (UniProt P10635); experiment: qHTS Assay for Inhibitors and Substrates of Cytochrome P450 2D6 (AID 891); settings: recombinant CYP2D6, luciferin-ME EGE luminescence; series mostly up to 57.1 µM; also: potency is read from the fitted curve at half-maximal effect; nearly all actives have a fitted effect of over 60% in size
Outline: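 Luminescent read-out of luciferin formed by 5 nM human CYP2D6 demethylating 30 uM Luciferin-ME EGE (Km level) over 60 min at room temperature after NADPH regeneration addition. Data normalized to full inhibition by 1.43 uM quinidine.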

Glutathione peroxidase 1 (Homo sapiens), sequence (P07203 whole entry, looked up): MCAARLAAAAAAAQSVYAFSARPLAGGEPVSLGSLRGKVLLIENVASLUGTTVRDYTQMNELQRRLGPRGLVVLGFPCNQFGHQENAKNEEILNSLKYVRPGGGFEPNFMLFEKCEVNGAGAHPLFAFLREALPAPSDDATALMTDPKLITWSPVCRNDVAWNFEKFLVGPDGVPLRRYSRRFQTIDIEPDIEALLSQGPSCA
Glucocorticoid receptor (Homo sapiens), sequence (P04150 whole entry, looked up, the tested form may be a part): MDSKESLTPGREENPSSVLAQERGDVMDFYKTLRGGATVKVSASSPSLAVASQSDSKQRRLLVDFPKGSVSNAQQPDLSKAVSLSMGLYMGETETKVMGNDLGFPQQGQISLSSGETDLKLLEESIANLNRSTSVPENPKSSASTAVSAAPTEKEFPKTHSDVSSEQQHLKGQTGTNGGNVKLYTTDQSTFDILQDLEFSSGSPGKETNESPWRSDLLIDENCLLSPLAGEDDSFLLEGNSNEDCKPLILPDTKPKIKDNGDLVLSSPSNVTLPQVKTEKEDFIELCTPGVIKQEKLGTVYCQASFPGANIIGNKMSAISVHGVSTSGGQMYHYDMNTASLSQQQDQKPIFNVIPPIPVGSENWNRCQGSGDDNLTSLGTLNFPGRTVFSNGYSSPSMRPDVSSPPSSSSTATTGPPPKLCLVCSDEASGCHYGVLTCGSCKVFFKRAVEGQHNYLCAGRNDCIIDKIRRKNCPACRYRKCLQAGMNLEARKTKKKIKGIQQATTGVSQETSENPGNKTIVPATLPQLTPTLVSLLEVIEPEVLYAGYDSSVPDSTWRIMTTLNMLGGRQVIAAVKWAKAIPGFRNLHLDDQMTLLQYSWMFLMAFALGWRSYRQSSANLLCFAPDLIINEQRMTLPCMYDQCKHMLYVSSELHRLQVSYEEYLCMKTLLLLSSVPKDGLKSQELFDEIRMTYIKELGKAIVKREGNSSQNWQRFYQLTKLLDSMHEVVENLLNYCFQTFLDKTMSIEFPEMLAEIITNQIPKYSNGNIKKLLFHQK
Cytochrome P450 3A4 (Homo sapiens), sequence (P08684 whole entry, looked up): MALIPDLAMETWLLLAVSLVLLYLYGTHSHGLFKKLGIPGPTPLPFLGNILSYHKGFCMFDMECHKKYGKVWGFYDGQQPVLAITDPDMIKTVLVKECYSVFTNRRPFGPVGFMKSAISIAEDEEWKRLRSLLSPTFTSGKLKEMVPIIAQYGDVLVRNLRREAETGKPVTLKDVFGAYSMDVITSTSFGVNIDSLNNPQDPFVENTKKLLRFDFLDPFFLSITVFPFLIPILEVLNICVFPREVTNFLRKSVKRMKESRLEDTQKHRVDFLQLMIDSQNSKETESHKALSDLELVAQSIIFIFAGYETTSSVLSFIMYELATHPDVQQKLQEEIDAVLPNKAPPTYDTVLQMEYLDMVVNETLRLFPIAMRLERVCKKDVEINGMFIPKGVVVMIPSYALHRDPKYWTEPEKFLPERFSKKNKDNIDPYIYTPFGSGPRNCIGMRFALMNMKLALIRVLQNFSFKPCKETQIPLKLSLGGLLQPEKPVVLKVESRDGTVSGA
Peroxisome proliferator-activated receptor gamma (Homo sapiens), sequence (P37231 whole entry, looked up): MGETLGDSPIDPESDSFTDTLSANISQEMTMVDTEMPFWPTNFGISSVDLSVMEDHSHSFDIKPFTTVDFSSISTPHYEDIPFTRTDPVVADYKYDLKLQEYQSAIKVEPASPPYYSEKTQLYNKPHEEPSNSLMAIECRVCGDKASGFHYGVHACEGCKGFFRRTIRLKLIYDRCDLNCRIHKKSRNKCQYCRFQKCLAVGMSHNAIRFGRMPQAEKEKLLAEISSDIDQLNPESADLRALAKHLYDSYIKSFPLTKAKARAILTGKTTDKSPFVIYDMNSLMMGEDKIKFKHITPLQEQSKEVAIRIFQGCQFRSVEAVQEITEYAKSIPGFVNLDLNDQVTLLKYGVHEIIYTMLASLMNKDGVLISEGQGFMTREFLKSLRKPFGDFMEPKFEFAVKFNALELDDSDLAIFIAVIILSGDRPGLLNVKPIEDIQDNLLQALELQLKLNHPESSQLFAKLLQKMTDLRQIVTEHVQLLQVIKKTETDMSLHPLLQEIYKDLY
Cytochrome P450 2D6 (Homo sapiens), sequence (P10635 whole entry, looked up): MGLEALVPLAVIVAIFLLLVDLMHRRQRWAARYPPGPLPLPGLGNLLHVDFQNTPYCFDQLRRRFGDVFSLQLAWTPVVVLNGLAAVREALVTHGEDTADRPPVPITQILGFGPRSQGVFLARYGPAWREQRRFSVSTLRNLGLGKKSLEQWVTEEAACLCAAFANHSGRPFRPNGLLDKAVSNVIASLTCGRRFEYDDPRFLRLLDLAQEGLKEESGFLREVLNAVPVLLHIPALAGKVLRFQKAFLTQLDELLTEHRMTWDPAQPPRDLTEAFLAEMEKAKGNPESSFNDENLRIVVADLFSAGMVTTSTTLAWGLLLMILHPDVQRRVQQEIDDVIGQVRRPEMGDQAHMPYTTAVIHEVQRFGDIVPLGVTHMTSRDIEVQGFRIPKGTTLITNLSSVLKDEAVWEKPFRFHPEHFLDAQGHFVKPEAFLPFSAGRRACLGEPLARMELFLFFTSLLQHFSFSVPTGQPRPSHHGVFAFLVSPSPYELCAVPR
Cytochrome P450 1A2 (Homo sapiens), sequence (P05177 whole entry, looked up): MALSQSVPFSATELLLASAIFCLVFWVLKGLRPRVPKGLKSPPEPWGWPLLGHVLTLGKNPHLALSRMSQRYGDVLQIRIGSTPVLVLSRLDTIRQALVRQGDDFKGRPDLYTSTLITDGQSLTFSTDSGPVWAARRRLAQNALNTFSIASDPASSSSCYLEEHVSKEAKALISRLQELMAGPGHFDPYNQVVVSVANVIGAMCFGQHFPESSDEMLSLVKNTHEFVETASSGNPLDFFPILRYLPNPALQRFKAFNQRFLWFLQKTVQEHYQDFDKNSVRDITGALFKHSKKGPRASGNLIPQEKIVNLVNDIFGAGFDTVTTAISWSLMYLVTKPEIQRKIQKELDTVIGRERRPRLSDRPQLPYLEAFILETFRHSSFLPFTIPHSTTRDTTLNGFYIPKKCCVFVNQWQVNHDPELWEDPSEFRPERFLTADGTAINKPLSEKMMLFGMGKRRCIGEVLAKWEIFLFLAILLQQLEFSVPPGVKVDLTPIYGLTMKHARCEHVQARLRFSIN
3',5'-cyclic-AMP phosphodiesterase 4B (Homo sapiens), sequence (Q07343 whole entry, looked up): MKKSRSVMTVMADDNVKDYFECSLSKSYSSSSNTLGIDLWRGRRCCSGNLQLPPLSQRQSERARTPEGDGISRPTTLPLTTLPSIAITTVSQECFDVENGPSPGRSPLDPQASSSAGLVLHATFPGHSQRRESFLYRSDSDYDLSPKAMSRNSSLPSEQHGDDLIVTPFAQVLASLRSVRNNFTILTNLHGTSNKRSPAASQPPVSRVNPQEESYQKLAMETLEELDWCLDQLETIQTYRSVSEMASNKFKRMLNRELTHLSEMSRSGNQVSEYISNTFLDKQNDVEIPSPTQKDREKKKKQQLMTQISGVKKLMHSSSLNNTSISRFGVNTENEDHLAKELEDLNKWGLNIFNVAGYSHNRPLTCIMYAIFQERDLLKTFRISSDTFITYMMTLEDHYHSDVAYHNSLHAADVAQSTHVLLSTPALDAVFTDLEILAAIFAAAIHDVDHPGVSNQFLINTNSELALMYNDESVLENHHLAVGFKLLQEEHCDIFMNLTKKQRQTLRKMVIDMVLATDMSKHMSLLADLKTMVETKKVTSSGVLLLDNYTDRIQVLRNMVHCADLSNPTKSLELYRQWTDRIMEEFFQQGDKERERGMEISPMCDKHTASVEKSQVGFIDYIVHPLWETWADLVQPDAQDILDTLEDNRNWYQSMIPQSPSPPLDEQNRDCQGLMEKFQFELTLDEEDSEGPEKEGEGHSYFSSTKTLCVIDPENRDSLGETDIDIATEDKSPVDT
Lysosomal acid glucosylceramidase (Homo sapiens), sequence (P04062 whole entry, looked up): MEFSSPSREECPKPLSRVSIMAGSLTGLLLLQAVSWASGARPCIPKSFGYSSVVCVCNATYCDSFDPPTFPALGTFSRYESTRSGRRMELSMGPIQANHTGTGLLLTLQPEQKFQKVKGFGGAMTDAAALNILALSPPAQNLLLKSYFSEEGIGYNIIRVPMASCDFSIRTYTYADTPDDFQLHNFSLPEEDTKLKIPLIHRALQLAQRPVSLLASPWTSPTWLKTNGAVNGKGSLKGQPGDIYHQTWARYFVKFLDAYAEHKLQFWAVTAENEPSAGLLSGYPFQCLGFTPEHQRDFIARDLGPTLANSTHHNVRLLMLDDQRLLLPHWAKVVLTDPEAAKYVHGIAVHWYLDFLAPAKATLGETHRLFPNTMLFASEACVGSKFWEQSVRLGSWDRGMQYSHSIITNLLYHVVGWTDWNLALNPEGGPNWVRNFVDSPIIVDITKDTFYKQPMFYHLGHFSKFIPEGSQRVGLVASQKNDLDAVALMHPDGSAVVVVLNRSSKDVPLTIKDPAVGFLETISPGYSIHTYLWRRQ

## CO/N=C(/C(=O)N[C@@H]1C(=O)N2C(C(=O)O)=CCS[C@H]12)c1csc(N)n1
[1]
  Potency: 10.1 µM (active)

## c1ccccc1
[2]
  outcome: inactive

## COC(=O)c1ccc(C=O)cc1
[3]
  Potency: inactive
[4]
  Potency: inactive
[5]
  outcome: inactive

## COCC(=O)O
[2]
  outcome: inactive

## C/C=C\c1ccc(OC)cc1
[6]
  activity change, negative = cytotoxicity: -0.381% (inactive)
[7]
  Potency: inactive
[8]
  Potency: inactive
[9]
  Potency: inactive

## Cc1ccc([N+](=O)[O-])cc1N
[7]
  Potency: inactive

## COC(=O)c1ccc(C)cc1
[3]
  Potency: inactive

## Nc1cccc(-c2csc(NC(=O)CCCCCCC(=O)NO)n2)c1
[10]
  parasite growth, % of DMSO control: 5.04%
[11]
  parasite growth remaining, % of DMSO control (lower = more inhibition): 7.08%
[12]
  parasite growth, % of control (lower = inhibition): 11.6%
[13]
  growth, % of control: 8.11%
[1]
  Potency: inactive

## CC(C)(CO)C(O)C(=O)NCCCC(=O)O (stereo not drawn)
[1]
  Potency: inactive

## COc1c2ccoc2cc2oc(=O)ccc12
[14]
  Potency: 0.0158 µM (active)
[15]
  Potency: > 46 µM (inactive)
[16]
  Potency: > 46 µM (inactive)
[17]
  Potency: inactive
[8]
  Potency: inactive
[9]
  Potency: inactive

## CN1CC[C@H](CN2c3ccccc3Sc3ccccc32)C1
[18]
  Potency: > 11.4 µM (inactive)
[14]
  Potency: 5.01 µM (active)
[19]
  outcome: inactive
[17]
  Potency: inactive
[20]
  Potency: 0.126 µM (active)

## NC1=NC(S)C2N=CN=C2N1 (stereo not drawn)
[8]
  Potency: 2 µM (active)
[9]
  Potency: 5.01 µM (active)

## C=CCOC(=O)c1ccccc1C(=O)OCC=C
[4]
  Potency: inactive

## S=C1NC=NC2N=CNC12 (stereo not drawn)
[3]
  Potency: inactive
[8]
  Potency: 3.16 µM (active)
[9]
  Potency: 3.16 µM (active)

## O=C1c2ccccc2C(=O)C1c1ccc2ccccc2n1
[19]
  outcome: inactive
[15]
  Potency: > 20.6 µM (inactive)
[4]
  Potency: inactive
[5]
  outcome: inactive

## Cc1ccc([N+](=O)[O-])c(C)c1
[5]
  outcome: inactive
[2]
  outcome: inactive

## CCCCCCCCCCCCCCC1CO1 (stereo not drawn)
[7]
  Potency: inactive

## CN(C)CCCCCCN(C)C
[3]
  Potency: inactive

## O=C(O)CC(C(=O)O)C(CC(=O)O)C(=O)O (stereo not drawn)
[7]
  Potency: inactive

## C1OCOCO1
[6]
  activity change, negative = cytotoxicity: -19.8% (inactive)
[4]
  Potency: inactive

## COc1ccc2[nH]cc(CCNc3ncncc3-c3ccccc3C(F)(F)F)c2c1
[20]
  Potency: 2 µM (active)

## CCNc1ncc2nc(CCc3ccccc3)c(=O)n(C3CC3)c2n1
[20]
  Potency: 0.398 µM (active)

Reference: PubChem BioAssay (NCATS)
